Screens from PubChem.
In the library only some 9.5% were active in any assay of this set; here they are far more common.
Tau fibril ThT: tau fibrillization inhibition (ThT binding); P10636; recombinant tau K18 P301L, heparin-induced fibrillization, ThT fluorescence; Potency, µM (series often up to 57.4 µM), without a hit: top-dose activity, negative = inhibition, hits mostly inhibitors; 2.1% of 270,000 active; AID 1460; further: nearly all actives have a fitted effect of over 55% in size
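Fibril formation assay: tau K18 P301L at 15 uM with trace Alexa 594 label, heparin inducer 20 uM, pH 7 sodium acetate buffer, 37 C for 6 hr; endpoint ThT signal.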
ALDH1A1 block: inhibitors of human aldehyde dehydrogenase 1A1; P00352; Purified ALDH1A1, NADH fluorescence, propionaldehyde substrate; Potency, µM (series often up to 75.3 µM), for inactives: at the top dose activity, negative = inhibition, actives largely listed as inhibitors; 7.3% of 220,000 active; active means well fitted inhibition curve with a large enough effect, not every such curve was filed as active; inconclusive means small, poorly fitted or top-dose-only effect, or another doubt; inactive means no such curve, though single readings can be large or run the other way;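 further: plate controls were no enzyme wells and a reference inhibitor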
NPSR antagonist: neuropeptide S receptor (human) antagonism, cAMP; Q6W5P4; AID 1461; 1% of 220,000 active; CHO-NPSR cells, cAMP TR-FRET, antagonist mode; Potency, µM (doses to about 38.3 µM), inactives show at the top dose activity change, negative = inhibition, usual class: inhibitors; further: nearly all actives have a fitted effect of over 50% in size
Target sequence (Q6W5P4 whole entry, looked up): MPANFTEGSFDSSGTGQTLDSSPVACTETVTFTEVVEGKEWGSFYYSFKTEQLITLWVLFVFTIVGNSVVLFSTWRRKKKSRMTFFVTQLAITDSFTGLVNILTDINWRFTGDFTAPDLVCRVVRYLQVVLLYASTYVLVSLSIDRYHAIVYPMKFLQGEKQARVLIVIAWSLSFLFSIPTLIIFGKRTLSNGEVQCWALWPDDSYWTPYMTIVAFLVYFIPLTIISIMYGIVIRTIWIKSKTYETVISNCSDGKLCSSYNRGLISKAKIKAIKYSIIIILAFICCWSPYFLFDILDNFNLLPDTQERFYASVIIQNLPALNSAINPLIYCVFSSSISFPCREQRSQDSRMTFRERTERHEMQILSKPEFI
Tau fluor counter: counter-screen for tau fibril formation inhibitors | tau K18 P301L (four-repeat tau fragment) Alexa594 fluorescence, heparin fibrillization | Potency, µM (series often up to 57.7 µM), for inactives: at the highest dose activity change, negative = decrease | 0.93% of 280,000 active; further: nearly all actives have a fitted effect of over 55% in size
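Human K18 P301L tau (15 uM unlabeled plus 0.24 uM Alexa 594-labeled, final) in 100 mM sodium acetate pH 7 was mixed with compound and 20 uM heparin and incubated 6 hr at 37 C.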
HPGD block: inhibitors of human 15-hydroxyprostaglandin dehydrogenase (HPGD); P15428; purified HPGD, NADH fluorescence kinetic, PGE2 substrate; Potency, µM, for inactives: top-dose activity change, negative = inhibition, hits mostly inhibitors; 4.3% of 150,000 active; AID 894; active means well fitted inhibition curve with a large enough effect, not every such curve was filed as active; inconclusive means small, poorly fitted or top-dose-only effect, or another doubt; inactive means no such curve, though single readings can be large or run the other way
Target sequence (P15428 whole entry, looked up): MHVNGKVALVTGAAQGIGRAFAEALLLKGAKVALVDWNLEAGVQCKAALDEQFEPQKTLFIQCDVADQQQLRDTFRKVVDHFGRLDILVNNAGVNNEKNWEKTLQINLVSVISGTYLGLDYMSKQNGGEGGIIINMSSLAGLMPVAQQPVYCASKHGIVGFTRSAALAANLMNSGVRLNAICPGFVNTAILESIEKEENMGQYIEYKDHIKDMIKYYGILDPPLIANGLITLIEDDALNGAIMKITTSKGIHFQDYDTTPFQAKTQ
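20 nM HPGD preincubated 15 min at room temperature with compound in 50 mM Tris-HCl pH 8, 0.01% Tween 20. Started with 1 mM NAD+ and 30 uM prostaglandin E2; NADH fluorescence (360/450 nm) read 5 times over 30-s intervals, last minus first.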
Tau FP inhib: inhibitors of human tau fibril formation; P10636; K18 P301L tau heparin fibrillization, Alexa594 FP, 6 h; Potency, µM (series often up to 57.7 µM), for inactives: at the top dose activity, negative = inhibition, actives largely listed as inhibitors; 0.39% of 280,000 active; AID 1468; further: nearly all actives have a fitted effect of over 55% in size
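Human K18 P301L fragment (15 uM unlabeled plus 0.24 uM Alexa 594-labeled) in 100 mM sodium acetate pH 7 with compound, aggregation induced by 20 uM heparin for 6 hr at 37 C. ThT (30 uM) added for 1 hr, then Alexa 594 FP read.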
* marks the source's active call; other numbers are inactive results; ? = inconclusive; nt = no result given; ! = not active in a repeat; [ ] = remark or other dose. Unless noted, the call rests on the fitted dose curve; in most records, active means well fitted curve in the direction sought with a large enough effect; inconclusive means small, poorly fitted or top-dose-only effect, or another doubt; inactive means no such curve, though single readings can be large; an effect the other way counts as inactive or inconclusive. Unless noted, on the % scale 0 is the no-effect control and ±100 the full control effect; potency means the concentration at half of the fitted maximal effect.

SMILES | Tau fibril ThT | ALDH1A1 block | NPSR antagonist | Tau fluor counter | HPGD block | Tau FP inhib
C/C(CCS(=O)(=O)c1ccccc1)=N/O | 0% | -8% | 25% | 1% | nt | 2%
COc1cc2nc(SCC(=O)NCCc3ccccc3)n(Cc3ccco3)c(=O)c2cc1OC | -11% | 3.5µM* | -19%[46.1 µM] | -3% | -10% | -5%
Cc1ccc(/C=C/C(=O)NCc2ccncc2)cc1 | -6% | 6% | -2%[46.1 µM] | -5% | nt | -1%
Cn1cc(-c2nc3cnc(N4CCOCC4)nc3n(CCC#N)c2=O)c2ccccc21 | nt | 14% | nt | nt | nt | nt
COc1ccccc1/C=N/NC(=O)c1ccc(Cn2nc([N+](=O)[O-])cc2C)cc1 | -17% | 14µM* | 8% | -29% | ? | 15%
COc1ccc([N+](=O)[O-])cc1/C=N/NC(=O)CNC(=O)c1cccc(F)c1 | ? | ? | 7% | -9% | 25µM* | 7%
CCc1ccc(NC(=O)CC2C(=O)N(c3ccc(Cl)cc3)C(=O)N2Cc2cccs2)cc1 (stereo unspecified) | ? | nt | nt | -20% | nt | ?
O=C(NNC(=S)Nc1ccccc1)c1cccc(Br)c1 | ? | 20µM* | -23%[46.1 µM] | -25% | -7% | -2%
Cc1c(NS(=O)(=O)c2cc(NC(=O)CCN3CCCC(C)C3)ccc2Cl)c(=O)n(-c2ccccc2)n1C (stereo unspecified) | -5% | 14% | 10% | -4% | nt | -5%
CC(C)C[C@@H](CC(=O)N[C@@H](CCC(=O)O)CC(=O)O)NC(=O)[C@@H]1CCCC[C@H]1NC(=O)C[C@H](CCCN)NC(=O)C[C@H](CO)NC(=O)[C@@H]1CCCC[C@H]1N | -4% | -3% | nt | -5% | -2% | -3%
Cc1ccc(CNC(=O)NC2COc3ccccc3C2)cc1 (stereo unspecified) | -1% | nt | nt | 1% | nt | -4%
CC(=O)N1CCc2cc(S(=O)(=O)CCC(=O)NCc3ccco3)ccc21 | -3% | 12% | 15% | -2% | nt | -7%
COc1ccc(-n2c(C)c3c(OC)cccc(=O)c3c2C)cc1 | 18µM* | 0% | -5%[46.1 µM] | -23% | -25% | ?
O=C(Nc1cc(Cl)c(O)c(Cl)c1)C1CCCO1 (stereo unspecified) | 0% | ? | -10%[46.1 µM] | 2% | 25µM* | 3%
NNC(=S)Nc1ccccc1Cl | ? | 28µM* | 6% | -26% | nt | 9%
CCc1nnc(NS(=O)(=O)c2ccc(NS(=O)(=O)c3ccc(NC(C)=O)cc3)cc2)s1 | -1% | -1% | -2%[46.1 µM] | -3% | -8% | 0%
CC(C)=CC1C=C(C)C(C)C2C(=O)NNC(=O)C12 (stereo unspecified) | -9% | 3.5µM* | ? | -15% | -9% | -4%
COC(=O)c1sccc1S(=O)(=O)N(CC(=O)NCc1ccccc1)c1ccc(C)c(C)c1 | 2% | nt | nt | 1% | nt | 8%
COC(=O)N/N=C/c1cn(Cc2ccc(F)cc2)c2ccccc12 | -5% | nt | -20% | ? | nt | 13%
COc1ccc(-c2cn3cc([N+](=O)[O-])ccc3n2)cc1OC | 4.5µM* | 6% | -39% | -22% | nt | 7%
O=C(CSc1nnc(NC2CCCCC2)s1)Nc1ccc2c(c1)C(=O)c1ccccc1C2=O | ? | 13µM* | -16% | 8.9µM*[quencher] | nt | ?
COC(=O)c1sccc1NC(=O)c1c(-c2ccccc2)noc1C | -17% | 8.9µM* | 0% | -28% | -18% | -6%
CS(=O)(=O)Nc1ccc(N2CCN(c3ccc(C(F)(F)F)cn3)CC2)nc1 | -19% | nt | 5%[7.67 µM] | -14% | nt | 1%
O=C(c1ccc(Cl)cc1)C1C2C(=O)N(c3ccccc3)C(=O)C2C2CCCN21 (stereo unspecified) | ? | ? | -21%[46.1 µM] | -12% | -19% | -12%
COc1cc(NC(=O)c2noc3c2CC(C)CC3)c(OC)cc1Cl (stereo unspecified) | -14% | nt | nt | -18% | nt | ?
SMILES | Tau fibril ThT | ALDH1A1 block | NPSR antagonist | Tau fluor counter | HPGD block | Tau FP inhib
COc1cc2c(cc1OC)CN(C(=O)CSc1nnc3scc(-c4ccccc4)n13)CC2 | -14% | ? | 3% | -8% | -25% | 5%
[S-]C(=Nc1ccc(Cl)cc1)N[n+]1ccccc1 | -7% | 4% | 11% | -5% | 6.3µM* | 6%
COc1ccc2c(c1)C(=O)[C@H](OC(=O)NCc1ccco1)[C@@H](c1ccc(OC)c(Br)c1)O2 | -14% | ? | nt | -7% | -3% | 2%
N#CC1=C(N)NC(SCC(=O)c2ccc(Br)cc2)=C(C#N)C12CCCCC2 | ? | 13µM* | -26% | 13µM*[quencher] | -17% | ?
COc1cccc(OC)c1OCc1cc(C2C3CCCC=C3C(C#N)=C(N)C2(C#N)C#N)c(C)cc1C (stereo unspecified) | ? | ? | 3.2µM* | -11% | -19% | -3%
CCOc1ccc(NS(=O)(=O)c2ccc(SC)cc2)cc1 | -7% | 11µM* | -7%[46.1 µM] | -25% | -5% | -1%
COc1cccc(C(=O)Nc2ccc(S(=O)(=O)Nc3nccc(C)n3)cc2)c1 | -6% | -11% | -6% | -6% | 28µM* | -3%
O=c1ccn(CCc2c[nH]c3ccccc23)c2c1CCCC2 | -3% | 14µM* | 10% | 4% | nt | 4%
CCOc1cc(C(=O)Nc2cccc(-c3nc4ccccc4o3)c2)cc(OCC)c1OCC | -1% | nt | nt | -9% | nt | -16%
CCOC(=O)CC(=O)CSc1nc2nc(C)cc(C)n2n1 | -12% | 13µM* | 3%[46.1 µM] | 0% | 16µM* | 14%
Cc1cccc(N(CC(=O)NCCSc2ccc(Cl)cc2)S(C)(=O)=O)c1C | -10% | nt | nt | -26% | nt | -3%
CCCCC(=O)Nc1cccc(NC(=O)c2cccc([N+](=O)[O-])c2)c1 | -9% | -1% | -4% | -22% | nt | 6%
CCCN1C(=O)/C(=C/c2ccc(N3CCCC3)c(C)c2)NC1=S | ? | 0.22µM* | ? | 8.9µM*[quencher] | -30% | ?
COc1ccc(S(=O)(=O)N(CCc2ccccc2)CC(=O)Nc2cc(C)cc(C)c2)cc1OC | -6% | nt | nt | -26% | nt | -15%
CCCc1cc(=O)oc2c3c(ccc12)OCN(Cc1ccc(OC)cc1)C3 | -5% | nt | nt | -7% | nt | -12%
Cc1ccc(NC(=O)COC(=O)Cc2csc(-c3ccc(Cl)cc3)n2)cc1C | -7% | 7% | -4% | -5% | -2% | -1%
CCC1=C2CC[C@H]3C(=O)NC(=O)[C@H]3[C@H]2[C@@]2(C)C(=NCCOC)OC(=O)N2C1=O | -10% | -4% | nt | -13% | -1% | 2%
